# Laboratory results: PubChem BioAssay (Tox21)
# Records with an inconclusive call do not appear. Entries that show only a call come without a potency. Unmarked numbers belong to inactive results. The source made the active and inactive calls. Calls come from the whole dose curve; as a rule, active = well fitted cell-killing curve with a large enough effect in the repeat runs; inconclusive = weak or mixed curves, or effect the other way; inactive = flat fitted curve, though single readings scatter.
# Assays:
# [1] = cAMP Responsive Elements (CRE) small molecule antagonists, cell-based qHTS assay: qHTS cell viability counter screen (AID 2060913); note: nearly all actives have a fitted effect of over 40% in size
# In short: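 Cytotoxicity read in the same wells as the CRE-bla HEK293T antagonist assay: after 3 h compound with 0.25 uM NKH477 final and 2 h beta-lactamase substrate, CellTiter-Glo luminescence measured.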
# [2] = cAMP Responsive Elements (CRE) small molecule agonists, cell-based qHTS assay: qHTS cell viability counter screen (AID 2060914); note: nearly all actives have a fitted effect of over 50% in size
# In short: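 Luminescence read-out (CellTiter-Glo, 30 min RT) of ATP-based viability in CRE-bla HEK 293T cells, run in the same wells as the β-lactamase reporter assay after 3 h compound treatment at 37 °C.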
# Potency is the fitted concentration of half-maximal effect.
Compound,Potency [1],Potency [2],"viability change, negative = cytotoxic [1]","activity change, negative = cytotoxicity [2]"
COC(C)=O,inactive,inactive,–,–
c1ccc2cnncc2c1,inactive,inactive,–,–
NC(=O)N(O)[C@@H]1COc2cc(OCc3ccccc3)ccc21,inactive,inactive,–,–
CCn1ccc(NS(=O)(=O)c2ccc(N)cc2)nc1=O,inactive,inactive,–,–
COc1cc(C(C)C)c2c(c1)S(=O)(=O)N(COc1cc(=O)n3cccc(OCCN4CCCCC4)c3n1)C2=O,–,–,-2.74% [at 18.9 µM],4.87% [at 18.9 µM]
Cc1ccc(C(C)C)cc2c(C)ccc1-2,inactive,inactive,–,–
CN1C(=O)N(c2ccccc2Br)Cc2cnc(Nc3ccc4c(c3)OCC(CO)O4)nc21 (stereo not drawn),inactive,inactive,–,–
COc1ccc(C(C)=O)cc1,inactive,inactive,–,–
N=C(N)N1CCc2ccccc2C1,–,–,-0.283% [at 8.39 µM],2.66% [at 8.39 µM]
CC1=C(/C=C/C(C)=C\C=C\C(C)=C\C(=O)O)C(C)(C)CCC1,inactive,inactive,–,–
CC(CN(CCN(CC(C)OCCO)CC(C)OCCO)CC(C)OCCO)OCCO (stereo not drawn),inactive,inactive,–,–
CCCCOC(=O)CO,inactive,inactive,–,–
CC1=CC(=O)[C@H]2C[C@@H]1C2(C)C,inactive,inactive,–,–
CCCCCCCCCCCCCCC(=O)NC(CO)CCCCCCCCCCCCCC (stereo not drawn),inactive,inactive,–,–
O=C(Nc1ccccc1)c1ccccc1O,inactive,inactive,–,–
CCCC(O)C(CC)CO (stereo not drawn),inactive,inactive,–,–
CC(C)=CCC[C@H](C)CC=O,inactive,inactive,–,–
ClC(c1ccccc1)(c1ccccc1)c1ccccc1,inactive,inactive,–,–
Cn1cccc1,inactive,inactive,–,–
C[N+]1(C)CCCC(OC(=O)C(O)(c2ccccc2)c2ccccc2)C1 (stereo not drawn),inactive,inactive,–,–
CC(C)(c1ccc(O)cc1)c1ccc(O)cc1,inactive,inactive,–,–
CC(C)NC(=O)c1ccc(C=O)cc1,inactive,inactive,–,–
CCCCCCCCCCCCCCCC(=O)OC[C@H](O)[C@H]1OC(=O)C(O)=C1O,inactive,inactive,–,–

Compound,Potency [1],Potency [2],"viability change, negative = cytotoxic [1]","activity change, negative = cytotoxicity [2]"
CC1(C)Cc2cccc(N)c2O1,inactive,inactive,–,–
O=C(O)c1cc2ccccc2nc1C(=O)O,inactive,inactive,–,–
C/C(=C(\CCO)SS/C(CCO)=C(\C)N(C=O)Cc1cnc(C)nc1N)N(C=O)Cc1cnc(C)nc1N,inactive,inactive,–,–
CC(C)(C)c1ccc(O)c(O)c1,inactive,inactive,–,–
CC(C)=CCC/C(C)=C/COC=O,inactive,inactive,–,–
Oc1ccc2c(c1)OCO2,inactive,inactive,–,–
COc1cccc(N(C)C(=S)Oc2ccc3c(c2)CCCC3)n1,inactive,inactive,–,–
COc1ccccc1O,inactive,inactive,–,–
CCC(Cc1c(I)cc(I)c(N)c1I)C(=O)O (stereo not drawn),inactive,inactive,–,–
CN(C)C(=O)Oc1ccc[n+](C)c1,inactive,inactive,–,–
O=c1[nH]c(=O)c2cn[nH]c2[nH]1,inactive,inactive,–,–
[K+],inactive,inactive,–,–
Cc1ccc(C)c(O)c1,inactive,inactive,–,–
CC(C)(C)C(O)/C=C/c1ccc2c(c1)OCO2 (stereo not drawn),inactive,inactive,–,–
O=P(O)(O)Oc1ccccc1,inactive,inactive,–,–
CN1C[C@@H]2C[C@H]1CN2c1cc2c(cc1F)c(=O)c(C(=O)O)cn2C1CC1,–,–,-0.602% [at 18.9 µM],19.9% [at 18.9 µM]
CCCCCCCC/C=C/CCCCCCCC1=NCCN1CCO,inactive,inactive,–,–
CO[C@]1(NC(=O)CSC(F)F)C(=O)N2C(C(=O)O)=C(CSc3nnnn3CCO)CO[C@H]21,inactive,inactive,–,–
CNC(=S)NN,inactive,inactive,–,–
O=[N+]([O-])c1ccc(NCCO)c(OCCO)c1,inactive,inactive,–,–
O=C(O)c1cc(-c2ccccc2)nc2ccccc12,inactive,inactive,–,–
Cc1cc(Cl)c(C)cc1Cl,inactive,inactive,–,–
O=C(O)c1cn(C2CC2)c2cc(N3CCNCC3)c(F)cc2c1=O,inactive,inactive,–,–

Compound,Potency [1],Potency [2],"viability change, negative = cytotoxic [1]","activity change, negative = cytotoxicity [2]"
O=C(O)C(=O)Cc1ccccc1,inactive,inactive,–,–
O=C1NC(=O)[C@@]2(CCOc3ccc(F)cc32)N1,inactive,inactive,–,–
O=C(O)CCCCCCCCCCCBr,inactive,inactive,–,–
CN(CCOc1ccc(CC2SC(=O)NC2=O)cc1)c1ccccn1 (stereo not drawn),inactive,inactive,–,–
CC(C)NCC(O)c1ccc(O)c(O)c1 (stereo not drawn),inactive,inactive,–,–
CCC(=O)c1c(O)cc(O)cc1O,inactive,inactive,–,–
COc1ccc(NC(=O)CC(C)=O)cc1,inactive,inactive,–,–
C/C=C1\[C@H]2C=C(C)C[C@]1(N)c1ccc(=O)[nH]c1C2,inactive,inactive,–,–
NS(=O)(=O)Cc1noc2ccccc12,inactive,inactive,–,–
O=S(O)O,–,–,17.7% [at 18.9 µM],3.71% [at 18.9 µM]
Cc1ccc(C=O)cc1,inactive,inactive,–,–
CN[C@H]1CC[C@@H](c2ccc(Cl)c(Cl)c2)c2ccc(S(N)(=O)=O)cc21,inactive,inactive,–,–
COc1cc(/C=C/C(=O)O[C@H]2CC[C@]34C[C@]35CC[C@]3(C)[C@@H]([C@H](C)CCC=C(C)C)CC[C@@]3(C)[C@@H]5CC[C@H]4C2(C)C)ccc1O,inactive,inactive,–,–
CCc1cc(SCc2sc(-c3ccc(C(F)(F)F)cc3)nc2CN2CCN(c3ccc(OC)cc3)CC2)ccc1OCC(=O)O,54.5 µM (active),61.1 µM (active),–,–
COc1ccc(C(=O)c2cccc(O)c2)c(OC)c1,inactive,inactive,–,–
O=C(O)CCCCC(=O)O,inactive,inactive,–,–
Clc1nnc(Cl)c2ccccc12,inactive,inactive,–,–
CC(C)C[C@H](NC(=O)CNC(=O)[C@H](Cc1ccc(O)cc1)NC(=O)[C@H](CO)NC(=O)[C@H](Cc1c[nH]c2ccccc12)NC(=O)[C@H](Cc1cnc[nH]1)NC(=O)[C@@H]1CCC(=O)N1)C(=O)N[C@@H](CCCN=C(N)N)C(=O)N1CCC[C@H]1C(=O)NCC(N)=O (stereo in doubt),inactive,inactive,–,–
CC(C)n1nc(-c2cc3cc(O)ccc3[nH]2)c2c(N)ncnc21,inactive,inactive,–,–
Cc1c(C)c2c(c(C)c1OC(=O)c1cccnc1)CC[C@@](C)(CCC[C@H](C)CCC[C@H](C)CCCC(C)C)O2,inactive,inactive,–,–
CC(=O)N(CC(O)CO)c1c(I)c(C(=O)NCC(O)CO)c(I)c(C(=O)NCC(O)CO)c1I (stereo not drawn),inactive,inactive,–,–
CCOC(=O)C(=O)CCCCCCl,inactive,inactive,–,–
CCN(CC)CC(=O)Oc1ccc(NC(C)=O)cc1,inactive,inactive,–,–
